Results filed as inconclusive are left out. The source made the active and inactive calls. Calls follow the shape of the dose curve; as a rule, active = well fitted inhibition curve with a large enough effect; inconclusive = small, poorly fitted or top-dose-only effect; inactive = flat fitted curve, though single readings scatter.
Key:
PC26 = assay: qHTS profiling for inhibitors of Plasmodium falciparum proliferation (AID 504749); also: potency is read from the fitted curve at half-maximal effect; conditions: P. falciparum in erythrocytes, SYBR Green DNA, 72 h; series mostly up to 28.7 µM
Summary of the method: (§1)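 Infected RBCs, 0.3% parasitemia/2.5% Hct final; cpd 72 h, 37 C, 5% CO2; lysis buffer with saponin/triton/SYBR Green I, o/n RT dark; FI 485/535; norm. to artemisinin (0.29 uM) and DMSO.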

SC27B = assay: as above; conditions: P. falciparum in erythrocytes, SYBR Green DNA, 72 h; series mostly up to 28.7 µM
Summary of the method: as §1

W2 = assay: as above; conditions: P. falciparum in erythrocytes, SYBR Green DNA, 72 h; series mostly up to 28.7 µM
Summary of the method: as §1

CRL-7250 = normal cell line; assay: Cytotoxic Profiling of Annotated Libraries Using Quantitative High-Throughput Screening (AID 1296008); conditions: Five cell lines viability, CellTiter-Glo ATP luminescence, 48-72 h; hits give low values; as to max response: % is scaled to controls: 0 for no effect and ±100 for the full control effect
Summary of the method: (§2)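 Cytotoxicity was measured as CellTiter-Glo ATP luminescence, read after 10 min at room temperature. Compound treatment of the cells lasted 48 or 72 hr at 37 degrees Celsius in a qHTS format.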

HEK293 = assay: as above; conditions: Five cell lines viability, CellTiter-Glo ATP luminescence, 48-72 h; hits give low values
Summary of the method: as §2

HaCat [1] = assay: as above; conditions: Five cell lines viability, CellTiter-Glo ATP luminescence, 48-72 h; hits give low values
Summary of the method: as §2

KB-3-1 = assay: as above; conditions: Five cell lines viability, CellTiter-Glo ATP luminescence, 48-72 h, hits give low values
Summary of the method: as §2

NIH3T3 = assay: as above; conditions: Five cell lines viability, CellTiter-Glo ATP luminescence, 48-72 h; hits give low values
Summary of the method: as §2

HACAT [2] = assay: qHTS assay to identify novel small-molecules to repurpose for Merkel cell carcinoma treatment (AID 1296009); conditions: MCC and control cell lines, CellTiter-Glo viability, 72 h; at 44.8 µM (top of the series) unless noted
Summary of the method: (§3)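 72 hr, 37 degree celsius; NPC 8-pt / MIPE 11-pt dose response; compound pinned in DMSO; CellTiter-Glo, 10 min RT, luminescence; normalized to no-cell and DMSO controls.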

HEK293T = assay: as above; conditions: MCC and control cell lines, CellTiter-Glo viability, 72 h; at 44.8 µM (top of the series) unless noted
Summary of the method: as §3

MCC-13 = assay: as above; conditions: MCC and control cell lines, CellTiter-Glo viability, 72 h; series mostly up to 46 µM
Summary of the method: as §3

MKL-1 = assay: as above; conditions: MCC and control cell lines, CellTiter-Glo viability, 72 h; series mostly up to 46 µM
Summary of the method: as §3

MKL-2 = assay: as above; conditions: MCC and control cell lines, CellTiter-Glo viability, 72 h; series mostly up to 46 µM
Summary of the method: as §3

MCC-26 = assay: as above; conditions: MCC and control cell lines, CellTiter-Glo viability, 72 h; series mostly up to 46 µM
Summary of the method: as §3

PAD = assay: qHTS profiling for inhibitors of Plasmodium falciparum proliferation (AID 504749); also: potency is read from the fitted curve at half-maximal effect; conditions: P. falciparum in erythrocytes, SYBR Green DNA, 72 h; series mostly up to 28.7 µM
Summary of the method: as §1

PC15 = assay: as above; conditions: P. falciparum in erythrocytes, SYBR Green DNA, 72 h; series mostly up to 28.7 µM
Summary of the method: as §1

PC49 = assay: as above; conditions: P. falciparum in erythrocytes, SYBR Green DNA, 72 h; series mostly up to 28.7 µM
Summary of the method: as §1

TAB109 = assay: as above; conditions: P. falciparum in erythrocytes, SYBR Green DNA, 72 h; series mostly up to 28.7 µM
Summary of the method: as §1

TAB113 = assay: as above; conditions: P. falciparum in erythrocytes, SYBR Green DNA, 72 h; series mostly up to 28.7 µM
Summary of the method: as §1

TAB165 = assay: as above; conditions: P. falciparum in erythrocytes, SYBR Green DNA, 72 h; series mostly up to 28.7 µM
Summary of the method: as §1
Also: nearly all actives have a fitted effect of over 60% in size.

Cc1cc(O)cc(C)c1Cl
inactive: Potency (SC27B) | max response (CRL-7250) -1.3% | outcome (HEK293) | outcome (HaCat [1]) | max response (KB-3-1) 4.13% | max response (NIH3T3) 1.17% | outcome (HACAT [2]) | outcome (HEK293T) | outcome (MCC-13) | outcome (MKL-1) | outcome (MKL-2)
active: Potency (PC26) 12 µM | Potency (W2) 7.57 µM

O=C(NCC(O)CO)c1c(I)c(C(=O)NCC(O)CO)c(I)c(N(CCO)C(=O)CO)c1I (configuration not stated)
inactive: max response (CRL-7250) -2.46% | max response (HEK293) -0.64% | outcome (HaCat [1]) | max response (KB-3-1) 27.3% | max response (NIH3T3) 2.96% | outcome (HACAT [2]) | outcome (MCC-13) | outcome (MCC-26) | outcome (MKL-1) | outcome (MKL-2)

Cn1cc(C(=O)[C@@H]2CCc3nc[nH]c3C2)c2ccccc21
inactive: outcome (CRL-7250) | max response (HEK293) 3.07% | outcome (HaCat [1]) | max response (KB-3-1) -12.7% | max response (NIH3T3) -0.574% | outcome (HACAT [2]) | outcome (MCC-13) | outcome (MCC-26) | outcome (MKL-1) | outcome (MKL-2)

O=C(/C=C/c1ccc(O)c(O)c1)O[C@@H]1C[C@@](OC(=O)/C=C/c2ccc(O)c(O)c2)(C(=O)O)C[C@@H](O)[C@@H]1O
inactive: max response (CRL-7250) -6.43% | max response (HEK293) -4.83% | outcome (HaCat [1]) | max response (KB-3-1) -0.0821% | max response (NIH3T3) -0.0883% | outcome (HACAT [2]) | outcome (MCC-13) | outcome (MCC-26) | outcome (MKL-1) | outcome (MKL-2)

CC(=O)OCC(=O)[C@@]1(O)CC[C@H]2[C@@H]3CCC4=CC(=O)C=C[C@]4(C)[C@@]3(F)[C@@H](O)C[C@@]21C
inactive: max response (CRL-7250) 2.22% | outcome (HEK293) | outcome (HaCat [1]) | max response (KB-3-1) 29.8% | max response (NIH3T3) 0.516% | outcome (HACAT [2]) | outcome (HEK293T) | outcome (MCC-13) | outcome (MCC-26) | outcome (MKL-1) | outcome (MKL-2)

CO[C@@]1(NC(=O)C(C(=O)O)c2ccc(O)cc2)C(=O)N2C(C(=O)O)=C(CSc3nnnn3C)CO[C@@H]21 (some centres not stated)
inactive: max response (CRL-7250) -2.58% | max response (HEK293) 1.05% | outcome (HaCat [1]) | max response (KB-3-1) 4.1% | max response (NIH3T3) -2.47% | outcome (HACAT [2]) | outcome (MCC-13) | outcome (MCC-26) | outcome (MKL-1) | outcome (MKL-2)

CCN[C@H]1CN(CCCOC)S(=O)(=O)c2sc(S(N)(=O)=O)cc21
inactive: max response (CRL-7250) 2.64% | max response (HEK293) -2.35% | outcome (HaCat [1]) | max response (KB-3-1) 14.5% | outcome (NIH3T3) | outcome (HACAT [2]) | outcome (MCC-13) | outcome (MCC-26) | outcome (MKL-1) | outcome (MKL-2)

O=c1[nH]c(=O)n([C@H]2C[C@H](O)[C@@H](CO)O2)cc1I
inactive: outcome (CRL-7250) | max response (HEK293) -0.666% | outcome (HaCat [1]) | max response (KB-3-1) 5.94% | outcome (NIH3T3) | outcome (HACAT [2]) | outcome (MCC-13) | outcome (MCC-26) | outcome (MKL-1) | outcome (MKL-2)

Cc1ccc2c(c1)c1c3n2CCNC3CCC1 (configuration not stated)
inactive: max response (CRL-7250) -2.33% | max response (HEK293) -1.48% | outcome (HaCat [1]) | max response (KB-3-1) -0.231% | max response (NIH3T3) -0.828% | outcome (HACAT [2]) | outcome (MCC-13) | outcome (MCC-26) | outcome (MKL-1) | outcome (MKL-2)

CC(CSC(=O)c1ccccc1)C(=O)N1C[C@@H](Sc2ccccc2)C[C@H]1C(=O)O (some centres not stated)
inactive: Potency (PAD) | Potency (PC15) | Potency (PC26) | Potency (PC49) | Potency (SC27B) | Potency (TAB109) | Potency (TAB113) | Potency (TAB165) | Potency (W2) | max response (CRL-7250) -5.72% | outcome (HEK293) | outcome (HaCat [1]) | max response (KB-3-1) -11.1% | max response (NIH3T3) -0.681% | outcome (HACAT [2]) inactive [at 17.4 µM] | outcome (HEK293T) inactive [at 17.4 µM] | outcome (MCC-13) | outcome (MCC-26) | outcome (MKL-1) | outcome (MKL-2)

C=CCOc1ccccc1OCC(O)CNC(C)C (configuration not stated)
inactive: max response (CRL-7250) -3.74% | max response (HEK293) 3.92% | outcome (HaCat [1]) | max response (KB-3-1) -1.61% | max response (NIH3T3) 4.04% | outcome (HACAT [2]) | outcome (MCC-13) | outcome (MCC-26) | outcome (MKL-1) | outcome (MKL-2)

O=C1c2cccc(O)c2C(=O)c2c(O)cccc21
inactive: Potency (PAD) | Potency (PC15) | Potency (PC26) | Potency (PC49) | Potency (SC27B) | Potency (TAB109) | Potency (TAB113) | Potency (TAB165) | max response (CRL-7250) -1.24% | max response (HEK293) -0.119% | outcome (HaCat [1]) | max response (KB-3-1) 2.38% | max response (NIH3T3) -0.518% | outcome (HACAT [2]) | outcome (MCC-13) | outcome (MCC-26) | outcome (MKL-1) | outcome (MKL-2)

CCCCCCCC(=O)OCC(COC(=O)CCCCCCC)OC(=O)CCCCCCC
inactive: Potency (PAD) | Potency (PC15) | Potency (PC26) | Potency (PC49) | Potency (SC27B) | Potency (TAB109) | Potency (TAB113) | Potency (TAB165) | max response (CRL-7250) -3.96% | max response (HEK293) 1.52% | outcome (HaCat [1]) | max response (KB-3-1) -1.81% | max response (NIH3T3) 4.46% | outcome (HACAT [2]) | outcome (MCC-13) | outcome (MCC-26) | outcome (MKL-1) | outcome (MKL-2)

CCC(C)(CN(C)C)OC(=O)c1ccccc1 (configuration not stated)
inactive: max response (CRL-7250) -17.5% | outcome (HEK293) | outcome (HaCat [1]) | max response (KB-3-1) 0.865% | max response (NIH3T3) -14.8% | outcome (HACAT [2]) | outcome (HEK293T) | outcome (MCC-13) | outcome (MCC-26) | outcome (MKL-1) | outcome (MKL-2)

O=C1C(c2[nH]c3ccccc3c2O)=Nc2ccccc21
active: Potency (TAB165) 14.1 µM
inactive: Potency (PC49) | max response (CRL-7250) 1.26% | outcome (HEK293) | outcome (HaCat [1]) | max response (KB-3-1) 4.4% | max response (NIH3T3) 4.36% | outcome (HACAT [2]) | outcome (HEK293T) | outcome (MCC-13) | outcome (MCC-26) | outcome (MKL-1) | outcome (MKL-2)

COCC(=O)Nc1c(I)c(C(=O)NCC(O)CO)c(I)c(C(=O)N(C)CC(O)CO)c1I (configuration not stated)
inactive: max response (CRL-7250) -2.09% | max response (HEK293) -5.16% | outcome (HaCat [1]) | max response (KB-3-1) 11.7% | max response (NIH3T3) 1.05% | outcome (HACAT [2]) | outcome (MCC-13) | outcome (MCC-26) | outcome (MKL-1) | outcome (MKL-2)

CC(C)c1cc2c(cc1S(=O)(=O)O)[C@@]1(C)CCC[C@@](C)(C(=O)O)[C@@H]1CC2
inactive: Potency (PAD) | Potency (PC15) | Potency (PC26) | Potency (PC49) | Potency (SC27B) | Potency (TAB109) | Potency (TAB113) | Potency (TAB165) | max response (CRL-7250) -2.14% | max response (HEK293) 0.927% | outcome (HaCat [1]) | max response (KB-3-1) -7.82% | outcome (NIH3T3) | outcome (HACAT [2]) | outcome (MCC-13) | outcome (MCC-26) | outcome (MKL-1) | outcome (MKL-2)

CC1(c2ccccc2)OC(C(=O)O)=CC1=O (configuration not stated)
inactive: max response (CRL-7250) -0.824% | max response (HEK293) 1.9% | outcome (HaCat [1]) | max response (KB-3-1) 17.3% | max response (NIH3T3) -3.39% | outcome (HACAT [2]) | outcome (MCC-13) | outcome (MCC-26) | outcome (MKL-1) | outcome (MKL-2)

— PubChem BioAssay (NCATS)
